MARV entry inh = blocks Marburg virus binding to or entry into cells; Marburg virus pseudotyped entry inhibition, cell reporter; Potency, µM (highest dose often 37.8 µM), for inactives: at the highest dose activity change, negative = inhibition, actives largely listed as inhibitors; actives 1.8% (n = 300,000); calls by dose curve; tested in HEK293 cells; further: potency means the concentration at half of the fitted maximal effect; on the % scale 0 is the no-effect control and ±100 the full control effect
Lassa entry inh = inhibitors of Lassa virus binding or cell entry | actives 1.2% (n = 300,000) | Potency, µM (titrated, usually from 37.9 µM), without a hit: at the highest dose activity change, negative = inhibition, actives largely listed as inhibitors | Lassa virus pseudotype entry inhibition, cell reporter; calls by dose curve; tested in HEK293 cells; further: potency means the concentration at half of the fitted maximal effect; on the % scale 0 is the no-effect control and ±100 the full control effect; nearly all actives have a fitted effect of over 50% in size
Cycloheximide cs = counter-screen hit for Shiga toxin inhibitors, cycloheximide; cell reporter, cycloheximide protein synthesis inhibition counterscreen; max response, %; actives 12% (n = 300,000); in the data active means max response mostly above about 13%, no sharp cut-off; inactive means mostly below about 14%; further: read at 38.3 µM for the half of the compounds with a filed dose; 0% is about no effect
Pf growth 96h = P. falciparum growth inhibition at 96 hours. P. falciparum luciferase reporter growth, 96 h. actives 6.9% (n = 320,000). Potency, µM (doses to about 28.7 µM), without a hit: at the highest dose activity change, negative = inhibition, most hits filed as inhibitors; further: potency means the concentration at half of the fitted maximal effect; on the % scale 0 is the no-effect control and ±100 the full control effect
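Plates of compound plus infected erythrocytes (2% hematocrit, 0.05% parasitemia final) incubate 96 hours, 37 C, 5% CO2. Detection reagent added; reduced luminescence from the parasites' luciferase reporter flags inhibition.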
Shiga toxin inh = inhibitors of Shiga toxin in Vero cells; AID 2315; inhibition, % at 38.7 µM; Vero cells, Shiga toxin protein synthesis inhibition reporter; actives 9.2% (n = 290,000); in the data active means inhibition mostly above about 28%, no sharp cut-off; inactive means mostly below about 43%; further: 0% is about no effect
Pf growth 48h = inhibits P. falciparum growth in the first generation, 48 h. Potency, µM (doses to about 28.7 µM), for inactives: at the highest dose activity change, negative = inhibition, most hits filed as inhibitors. P. falciparum luciferase growth in erythrocytes, 48 h. actives 5.9% (n = 310,000); further: potency means the concentration at half of the fitted maximal effect; on the % scale 0 is the no-effect control and ±100 the full control effect
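Compounds are pin-transferred into medium, infected erythrocytes (2% hematocrit, 0.1% parasitemia final) are added, and plates sit one parasite generation at 37 C in 5% CO2. Detection reagent is then added and luminescence measured.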
The depositor's hits bear a star; i = inactive; ? = inconclusive; · = no result shown; + = active, no number; [ ] = another dose, or the depositor's remark. Rows were chosen to be rich in hits. Some 19% of all compounds tested hit in one or more screens of this group. Unless noted, the call rests on the fitted dose curve; in most records, active means well fitted inhibition curve with a large enough effect; inconclusive means small, poorly fitted or top-dose-only effect, or another doubt; inactive means no such curve, though single readings can be large or run the other way.

SMILES	MARV entry inh	Lassa entry inh	Cycloheximide cs	Pf growth 96h	Shiga toxin inh	Pf growth 48h
O=C(O)c1cc2c(s1)-c1ccccc1OC2	?	9%	8	34%	18	-1%
NC(=O)[C@H](Cc1cc2ccccc2s1)NC(=O)[C@@H]1CC2(CC(c3cccc(NC(=O)[C@@H]4CCC(=O)N4)c3)=NO2)CN1C(=O)/C=C/c1c(F)cccc1Cl (some centres undefined)	·	·	2	2.9µM*	-4	4.1µM*
Cc1ccc2cc3c(N)c(C(=O)N4CCOCC4)sc3nc2c1	-20%	-22%	30*	0%	103*	128%
CC(=O)Nc1ccc(NC2(C)C(=O)c3ccccc3C2=O)cc1	2%	24%	1	15%	-20	7%
CSc1ccccc1NC(=O)c1noc2c1CCC2	0%	7%	38*	·	100*	13µM*
CCC(CC)CN1C(Nc2ccccc2)=NC[C@@H]1CC(C)C	·	·	-1	0%	-10	?
COC(=O)c1c(NC(=O)CN2CCN(C(=O)c3ccco3)CC2)c2c(C)cccc2n1C	23%	-1%	12	·	-3	?
O=C(NC(Nc1nc2ccc([N+](=O)[O-])cc2s1)(C(F)(F)F)C(F)(F)F)c1ccccc1Cl	?	1.6µM*	-4	0.93µM*	-9	1.5µM*
O=[N+]([O-])c1cc2c(c(CSc3ncccn3)c1)OCOC2	3%[46.1 µM]	·	21*	57%	60	58%
CS(=O)(=O)n1nc(OC(=O)c2cccc3ccccc23)cc1N	0%	?	63*	5.2µM*	72*	20%
O=C(Nc1ccc(Cl)cc1)N1CC=CCC1	?	26%	84*	0%	109*	87%
O=C(c1cc([N+](=O)[O-])ccc1Cl)N1CCc2ccccc21	-4%	-11%	-1	-20%	-19	-3%
COCCCn1c(-c2ccco2)nc2ccccc2c1=O	12%	-7%	1	·	-25	28%
O=C(COC(=O)c1cc([N+](=O)[O-])ccc1N1CCOCC1)c1ccccc1Cl	-3%[46.1 µM]	-18%[46.1 µM]	1	16%	-5	15%
O=[N+]([O-])c1ccc(-c2c[nH]c(=S)[nH]2)cc1	·	·	15	3%	18	0%
COc1c2c(cc3ccc(=O)oc13)CCO2	·	·	-4	?	·	?
Clc1ccccc1CN1CCc2nc(N3CCN(c4ncccn4)CC3)ncc2C1	·	-2%[46.1 µM]	·	·	·	·
CCn1nccc1C(=O)Nc1ccc(Cl)cn1	17%[46.1 µM]	9%	60*	35%	70*	·
CCOc1ccc2[nH]c(=O)c(CN(CCO)C(=O)c3ccc(Br)cc3)cc2c1	-20%	-26%	-1	7%	-9	?
CCOc1ccc(-c2nnc(SCC(=O)NCCc3ccc(OC)c(OC)c3)nc2-c2ccc(OCC)cc2)cc1	·	-17%[46.1 µM]	·	·	·	·
Cc1cc(Nc2ccc(F)cc2)nc(N)n1	-20%	16%	13	9.3µM*	22	?
CCC1=CC2CN3CCc4c([nH]c5ccccc45)[C@@](C(=O)OC)(C2)[C@@H]13	·	·	-4	·	-11	·
Cc1ccc(N2C(=O)C3CC(c4ccccc4)=C4C5C=CC(C6C(=O)N(c7ccc(C)cc7C)C(=O)C56)C4C3C2=O)c(C)c1 (centres undefined)	?	30%	-6	·	-24	2.1µM*
CC(C)(C)c1ccc(OCC(=O)N/N=C/c2cc(Br)ccc2OC(=O)c2ccco2)cc1	?	?	11	?	-4	2.1µM*
CCN(CC)CCOC(=O)c1ccc(NC(=O)CSc2cc(=O)n(CC)c3ccccc23)cc1	?	5%[46.1 µM]	·	·	·	·
SMILES	MARV entry inh	Lassa entry inh	Cycloheximide cs	Pf growth 96h	Shiga toxin inh	Pf growth 48h
Cc1ccccc1OCC(=O)N1CCCc2ccccc21	3%[46.1 µM]	-1%	33*	-21%	+	-8%
O=C(O)CN1C(=O)/C(=C\c2cc(Br)ccc2OCc2ccc(F)cc2)SC1=S	·	·	-4	-12%	-7	20%
CCOC(=O)N1CCN(C(=O)c2ccc3ccccc3c2)CC1	32%	?	-3	0%	-7	10%
COc1ccc(C2c3c(-c4ccccc4O)n[nH]c3C(=O)N2Cc2ccco2)cc1 (centres undefined)	-25%	0.58µM*	-3	9.3µM*	-1	?
CC(N=C1NS(=O)(=O)c2ccccc21)C(=O)Nc1ccc(F)cc1Cl (centres undefined)	·	·	·	-28%	·	-13%
COc1ccccc1CCNC(=O)c1cc(COc2cccc(C(F)(F)F)c2)on1	·	·	-1	?	14	-2%
COC(=O)N1N=C(c2ccc(Br)cc2)CC1(O)C(F)(F)F (centres undefined)	-23%	-16%	47*	9%	40*	104%
CCOC(=O)c1cnn(-c2nc(-c3ccccc3F)cs2)c1C(F)(F)F	?	-22%	9	45%	8	42%
CCS(=O)(=O)Nc1ccc(-c2cc(-c3ccccc3)c3cc(C)ccc3n2)cc1	?	?	-2	?	-1	?
COc1ccc(CNC(=O)CC(C)CC2=NS(=O)(=O)c3ccccc3N2)cc1 (centres undefined)	·	25%[46.1 µM]	1	4%	-4	-3%
N#Cc1ccc(C(=O)Nc2nc(SCc3ccc(Cl)cc3)n[nH]2)cc1	-10%[46.1 µM]	-4%[46.1 µM]	3	-10%	-4	11%
COC(=O)C(C)Oc1ccc2c(c1)O/C(=C\c1ccco1)C2=O (centres undefined)	?	19%[46.1 µM]	37*	3%	71*	7%
C=CCSc1nnc(-c2cccnc2)o1	·	·	15*	8%	22*	42%
Cc1ccc(C)c(NC(=S)NCCc2ccc(F)cc2)c1	·	·	1	?	-7	13µM*
CCc1nnc(NC(=O)c2sc3nc4c(cc3c2N)CCCCC4)s1	-20%	?	42*	?	46*	57%
CCOC(=O)C1=C(C)N=C2SCCC(=O)N2C1c1ccc(OCc2ccccc2)c(OC)c1 (centres undefined)	?	-24%[46.1 µM]	·	·	·	·
C/C(=N\NC(=O)c1ccc(NS(=O)(=O)c2cccs2)cc1)c1ccccc1	7%	-4%	-2	-9%	25	-2%
Nc1ccccc1N=Cc1c(O)n(CCC2=CCCCC2)c(=O)[nH]c1=O	7%	?	62*	?	180*	238%
Cc1ccc(C)c2sc(NC(=O)c3ccc(N4C(=O)CCC4=O)cc3)nc12	1%	7%	-2	43%	-11	49%
O=C1c2cccnc2C(Nc2ccc(Br)cc2)N1Cc1cccs1 (centres undefined)	·	·	6	0%	-18	12%
Cc1ccc(/C=C/C(=O)c2cc(Br)ccc2OC(=O)c2ccco2)cc1	-22%	-8%	24*	?	49*	13µM*
Cc1ccc(SCC(=O)Nc2ccccc2C(=O)O)cc1	?	?	29*	·	117*	59%
Cc1ccsc1/C=N/NC(=O)CNC(=O)c1ccccc1	·	·	16	49%	-3	0%
Cc1cc(C(=O)OCC(=O)c2cccs2)ccc1[N+](=O)[O-]	5%[46.1 µM]	-2%	·	5%	·	34%
O=C(NCCCO)c1ccc2nc(-c3ccco3)c(-c3ccco3)nc2c1	3%[46.1 µM]	?	9	54%	-7	8%

Bioassay records: PubChem, National Center for Advancing Translational Sciences (NCATS)
